Measured values: ChEMBL document CHEMBL1157539, “Thousands of chemical starting points for antimalarial lead identification” (Nature, 2010)

Assays:
Assay type in all cases: functional
Plasmodium falciparum [1] = test: GSK_TCMDC: Inhibition of Plasmodium falciparum 3D7 in whole red blood cells, using parasite LDH activity as an index of growth. Test compounds present at 2uM
Plasmodium falciparum [2] = test: GSK_TCMDC: Inhibition of Plasmodium falciparum Dd2 in whole red blood cells, using parasite LDH activity as an index of growth. Test compounds present at 2uM
HepG2 = test: GSK_TCMDC: Percent inhibition of human HepG2 cell line. Test compounds present at 10uM.

Row | SMILES | Inhibition (Plasmodium falciparum [1]) [%] | Inhibition (Plasmodium falciparum [2]) [%] | Inhibition (HepG2) [%]
1 | COc1ccc(CC(=O)NC2CCN(c3ccnc4cc(Cl)ccc34)C2)cc1.O=C(O)C(F)(F)F (stereo not drawn) | 100 | 88 | 0
2 | CC(=O)N/N=C/[C@H](CCc1ccccc1)NC(=O)[C@H](CC(C)C)NC(=O)c1cccc(OCCN2CCOCC2)c1 | 94 | 78 | 13
3 | COc1ccc2nccc([C@@H](O)CN3CCC(NCc4ccc5c(c4)nnn5C(C)C)CC3)c2c1.O=C(O)C(=O)O | 100 | 40 | 15
4 | CC1CCCC(Nc2noc(-c3sccc3Br)n2)C1 (stereo not drawn) | 100 | 99 | 7
5 | CCC1(C)N=C(N)N=C(N)N1c1ccc(Cl)cc1.Cl (stereo not drawn) | 95 | 0 | 7
6 | COc1ccc(-c2c(-c3ccc(OCc4ccccc4)cc3O)n[nH]c2C(F)(F)F)cc1 | 93 | 57 | 49
7 | CC(CN(C)C)C(=O)Nc1ccc(-c2ccc(-c3nc4ccccc4[nH]3)cc2)cc1 (stereo not drawn) | 99 | 83 | 2
8 | Cl.O=C(NC1CCC(CCN2Cc3cccc(C(F)(F)F)c3C2)CC1)c1cccc(-c2cccnc2)c1 (stereo not drawn) | 100 | 67 | 26
9 | CCCCCCCN1CCC(CC(=O)Nc2ccnc3ccc(OC)cc23)CC1 | 97 | 52 | 15
10 | Cc1nc2ccc3ccc(CNc4ccc5c(c4)CN([C@@H](CCC(=O)O)C(=O)O)C5=O)cc3c2c(=O)[nH]1 [OSI-7904] | 94 | 95 | 41
11 | Cc1cccc2nc(-c3cccc(-c4cccc(CNCCc5ccncc5)c4)c3)[nH]c12.O=C(O)C(F)(F)F | 100 | 99 | 20
12 | COc1ccc(-c2cnc3[nH]cc(-c4ccc(CCC(=O)O)cc4)c3c2)cn1.O=C(O)C(F)(F)F | 98 | 95 | 25
13 | NCC1CCCN1Cc1cccc(-c2ccc(-c3nc4cc(C(F)(F)F)ccc4[nH]3)cc2)c1.O=C(O)C(F)(F)F (stereo not drawn) | 100 | 95 | 20
14 | O=C(NCc1ccc(Cl)cc1)c1ccc(CN2CCCN(CC3CCCCC3)CC2)cc1.O=C(O)C(F)(F)F | 84 | 5 | 18
15 | c1cc(CNC2Cc3ccc(-c4cccs4)cc3C2)cc(-n2ccnc2)c1 (stereo not drawn) | 100 | 63 | 0
16 | COc1ccc(C2C(C(=O)Nc3cc(Cl)c(OC)cc3OC)c3ccccc3C(=O)N2C)cc1 (stereo not drawn) | 100 | 98 | 14
17 | COc1ccc(-c2cccc(CNC3CCN(C)CC3)c2)cc1S(=O)(=O)NCc1ccccc1.O=C(O)C(F)(F)F | 90 | 22 | 18
18 | N#Cc1ccc(N2CCN(Cc3cccc(-c4ccc(-c5nc6cc(C(F)(F)F)ccc6[nH]5)cc4)c3)CC2)nc1.O=C(O)C(F)(F)F | 100 | 81 | 39
19 | O=C(O)C(F)(F)F.Oc1ccc(CCNc2nc(NCCCOc3cccc(-c4ccccc4)c3)nc(N3CCNCC3)n2)cc1 | 89 | 14 | 40
20 | CC1(CCCCN2CCC(c3c[nH]c4cnccc34)CC2)C(=O)Nc2cccc(Cl)c21 (stereo not drawn) | 100 | 0 | 26
21 | O=C(Nc1ccc(SC(F)(F)F)cc1)Nc1ccc(Cl)c(Cl)c1 | 98 | 99 | 15

Row | SMILES | Inhibition (Plasmodium falciparum [1]) [%] | Inhibition (Plasmodium falciparum [2]) [%] | Inhibition (HepG2) [%]
22 | CCCCOC(=O)[C@H](CCC)NC(=O)c1ccc(NS(=O)(=O)c2ccc3nc(N)[nH]c(=O)c3c2)cc1 | 99 | 3 | 66
23 | O=C(NCCNc1nc(NCCNC(=O)Nc2ccccc2)c2ccc(=O)n(-c3c(F)cccc3F)c2n1)Nc1ccccc1 | 94 | 87 | 1
24 | O=C(NCc1ccccc1)C1Cc2c([nH]c3ccc(Br)cc23)C2(CCN(Cc3ccccc3)CC2)N1 (stereo not drawn) | 98 | 70 | 15
25 | Nc1nc(N)c2c(ccc3c2ccn3CCCF)n1 | 94 | 0 | 61
26 | COc1c(C2CCN(CCCCNC(=O)c3cccc(-c4ccc(C(F)(F)F)cc4)c3)CC2)ccc2c1CCCC2 | 92 | 45 | 50
27 | CN(C)CCOc1ccc(NC(=O)Nc2ccnc3c(Br)cccc23)cc1Cl | 97 | 25 | 10
28 | COc1cc(Cc2cnc(N)nc2N)cc(OCCNC(=O)OCc2ccccc2)c1OC | 93 | 0 | 6
29 | CC(C)COc1ccc(Cl)cc1Nc1nc(-c2nc3ccccc3[nH]2)cs1.Cl | 96 | 29 | 2
30 | CC1(C)NC(=N)N=C(NOCC=Cc2ccccc2)N1 | 98 | 2 | 35
31 | O=C(O)C(F)(F)F.c1ccc(CNCc2cccc(-c3ccc(-c4nc5ccccc5[nH]4)s3)c2)cc1 | 95 | 63 | 8
32 | CCCCCCCN1CCC(CCNc2ccnc3ccc(OC)cc23)CC1 | 84 | 86 | 5
33 | Cc1nnsc1C(=O)Nc1cccc(-c2ccc(-c3nc4cc(C(F)(F)F)ccc4[nH]3)cc2)c1 | 99 | 97 | 62
34 | O=C(NCCNc1ccnc(NCc2ccc(F)cc2)n1)c1cc2ccccc2s1 | 99 | 17 | 6
35 | CC(C)C[C@H](Nc1ccnc(NCC2CCCCC2)n1)C(=O)NCCOc1ccccc1.O=C(O)C(F)(F)F | 89 | 73 | 37
36 | CN(Cc1ccccc1)C1CCCN(c2cc(NC(=O)c3ccc(F)cc3)ccn2)C1.O=C(O)C(F)(F)F (stereo not drawn) | 93 | 95 | 7
37 | O=C(N[C@H]1CCN(Cc2ccc(OC3CCN(Cc4ccccc4)CC3)cc2)C1)c1ccc(Cl)c(Cl)c1.O=C(O)C(F)(F)F | 90 | 6 | 37
38 | CN1CCN(c2ccnc3cc4c(cc23)N(C(=O)Nc2ccc3c(c2)CCCC3=O)CC4)CC1.Cl | 100 | 64 | 5
39 | Cc1ccc2c(OCCN3CCC(Cc4ccc5c(c4)NC(=O)CO5)CC3)cc(F)cc2n1.Cl | 89 | 21 | 24
40 | N#CC(c1ccc(F)cc1)c1ccc2c(C(F)(F)F)cc(C(F)(F)F)nc2n1 (stereo not drawn) | 97 | 89 | 9
41 | O=C(Nc1ccc(OC2CCN(Cc3ccc(F)cc3)C2)c(Cl)c1)c1ccoc1.O=C(O)C(F)(F)F (stereo not drawn) | 90 | 90 | 13
42 | CCc1cc(-c2onc(C(F)(F)F)c2-c2ccccc2)c(O)cc1OC | 98 | 73 | 16

Row | SMILES | Inhibition (Plasmodium falciparum [1]) [%] | Inhibition (Plasmodium falciparum [2]) [%] | Inhibition (HepG2) [%]
43 | CCCCn1c(=N)c(C(=O)NCc2cccnc2)cc2c(=O)n3cccc(C)c3nc21 | 100 | 47 | 7
44 | O=C(Cc1ccc(NC(=O)c2ccc(O)c(-c3ccc(Cl)c(Cl)c3)c2)cc1)NCc1cccc(C(F)(F)F)c1 | 95 | 28 | 0
45 | O=c1cc(-c2ccc3ccccc3c2)[nH]c2ccccc12 | 81 | 44 | 25
46 | CC(C)Sc1nncc(-c2cnnc(SC(C)C)n2)n1 | 100 | 100 | 0
47 | CCCCOc1cc(C)nc2ccc(NC(=O)COCC(=O)Nc3ccc4nc(C)cc(OCCCC)c4c3)cc12 | 90 | 28 | 0
48 | CS(=O)(=O)O.N#Cc1ccc(CNCCCCCCNCc2ccc(C#N)c3ccccc23)c2ccccc12 | 100 | 96 | 51
49 | CCN(CC)CCOc1ccc(C(O)(C#CC(O)(c2ccccc2)c2ccc(OCCN(CC)CC)cc2)c2ccccc2)cc1 (stereo not drawn) | 99 | 99 | 81
50 | COc1ccc(S(=O)(=O)N(CCCN2CCN(C)CC2)Cc2csc(-c3ccc(CNCc4ccccc4)cc3)n2)cc1.O=C(O)C(F)(F)F | 88 | 86 | 10
51 | O=[N+]([O-])c1ccc(Nc2nc(N/N=C/c3cc(Cl)cc(Cl)c3O)nc(Nc3ccccc3)n2)cc1 | 100 | 72 | 29
52 | COc1c(F)ccc2ncc(Cl)c(CCN3CCC(NCc4ccc5c(n4)NC(=O)CS5)CC3)c12.Cl | 98 | 29 | 30
53 | Cc1ccc(Nc2nc(NN=Cc3ccc(-c4ccc([N+](=O)[O-])cc4)o3)nc(N3CCOCC3)n2)cc1Cl | 95 | 47 | 12
54 | CN1CCN(Cc2ccc(-c3cc4c(Nc5ccc(OCc6cccc(F)c6)c(Cl)c5)ncnc4s3)[nH]2)CC1 | 100 | 99 | 23
55 | CCCN1CCN(Cc2ccc(-c3ccc(-c4nc5ccccc5[nH]4)s3)cc2)CC1 | 100 | 93 | 29
56 | O=C(c1cccc(Cl)c1)N1CCN(c2ccc([N+](=O)[O-])c(NC3CC3)c2)CC1 | 100 | 79 | 11
57 | CCCn1cc2c(ccc3nc(N)nc(N)c32)n1 | 95 | 0 | 65
58 | CSc1cccc(Nc2nc3ccc(S(=O)(=O)NCC(C)C)cc3n2C(C)C(C)C)c1 (stereo not drawn) | 93 | 91 | 3
59 | COc1ccc2ncc(F)c(CCN3CCC4(CC3)COC(c3cc5c(cn3)OCCO5)=N4)c2n1.O=C(O)C(=O)O | 89 | 83 | 79
60 | CCOc1cccc(C(=O)Nc2nonc2-c2ccc(OC)c(OC)c2)c1 | 92 | 95 | 11
61 | CC(C)COc1ccc(Cl)cc1Cc1ccc(-c2nc3ccc(F)cc3[nH]2)o1 | 97 | 49 | 35
